Experimental data as given in PubChem BioAssay (NCI).
This is part of a sample that, as a whole, favours compounds with a hit. Of some 83,000 tested, about 20% had one in any assay.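 Activity criterion: percent growth below 10, measured after cells in 96-well plates were exposed to a single compound concentration for 48 hours.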 Values without a mark were called inactive. Activity calls are given as the source filed them.

Each molecule was assayed on RXF 393 renal (assay: NCI-60 one-dose screen, 48 h (100 = growth as untreated, 0 = no growth, -100 = all killed)). Conditions: 10 µM unless noted.

Question: How did the growth turn out when `S=C(Sc1ccc(Cl)cc1)Sc1ccc(Cl)cc1` was run?
Answer: Its growth is -85.5% (active).

Question: With `O=C(O)c1ccc([N+](=O)[O-])cc1S(=O)(=O)O` as the molecule, how does the growth read?
Answer: The growth was 114%.

Question: How did the growth turn out when `O=C1C=C[C@H](O)[C@@]2(CO)O[C@@H]12` was run?
Answer: The growth was 23.1%.

Question: For `NC(=O)NCCO`, which growth is on record?
Answer: The growth was 102%.

Question: How did the growth turn out when `O=C(O)C1CCCN1C(=O)OCc1ccccc1` (stereo not given) was run?
Answer: The growth was 139%.

Question: Which growth does the source give for `C=CC(C)(C)n1cc(C2=C(O)C(=O)C(c3cn(C(C)(C)C=C)c4ccccc34)=C(O)C2=O)c2ccccc21` here?
Answer: Its growth is 93.2%.

Question: Which growth does the source give for `COC(=O)c1cccc([N+](=O)[O-])c1` here?
Answer: Its growth is 108%.

Question: Which growth does the source give for `CCOC(=O)C(=O)CC(=O)c1ccccc1` here?
Answer: Its growth is 103%.

Question: `O=Cc1ccc(F)cc1` was tested. Which growth did it give?
Answer: Its growth is 86.9%.

Question: For `CC1CC2C3CCC4=CC(=O)CCC4(C)C3CCC2(C)C1(O)C(=O)CO` (stereo not given), which growth is on record?
Answer: The growth was 122%.

Question: `CC(CC(CCC(=O)O)(c1ccccc1)c1ccccc1)N(C)C` (stereo not given) was tested. Which growth did it give?
Answer: The growth was 105%.

Question: Which growth does the source give for `Cc1ccc(S(=O)(=O)Oc2ccc3sc4c(CO)ccc(NCCN(C)C)c4c(=O)c3c2)cc1` here?
Answer: Its growth is -57.5% [100 µM] (active).

Question: How did the growth turn out when `O=C(OCC1CCCO1)c1ccc([N+](=O)[O-])cc1` (stereo not given) was run?
Answer: The growth was 102%.

Question: `Nc1c(Br)cc(O)c2c1C(=O)c1ccccc1C2=O` was tested. Which growth did it give?
Answer: Its growth is 80.5%.

Question: For `CC(=O)N(C(C)=O)c1ccc(C)cc1`, which growth is on record?
Answer: The growth was 104%.

Question: How did the growth turn out when `CC1(C)C2CCC1(C)C1(C2)OCCS1` (stereo not given) was run?
Answer: The growth was 96%.

Question: How did the growth turn out when `O=c1n(CC2CO2)c(=O)n(CC2CO2)n1CC1CO1` (stereo not given) was run?
Answer: Its growth is 80.2%.

Question: Which growth does the source give for `S=C=Nc1ccc2ccccc2c1` here?
Answer: Its growth is 110%.

Question: How did the growth turn out when `O=C(O)c1c[nH]c2ccccc2c1=O` was run?
Answer: The growth was 116%.

Question: For `Cc1[nH]n(-c2ccccc2)c(=O)c1C=NC(=S)C(N)=S`, which growth is on record?
Answer: Its growth is 106%.

Question: `CC(=O)N(C)N=Nc1ccc(C)cc1` was tested. Which growth did it give?
Answer: The growth was 122%.

Question: With `COc1ccc2c(Cl)cc(NC(=O)Nc3c(C)cccc3C)nc2c1` as the molecule, how does the growth read?
Answer: The growth was 36.3%.

Question: `CC(=O)NC(O)C(Cl)Cl` (stereo not given) was tested. Which growth did it give?
Answer: Its growth is 113%.

Question: For `CCC(/C=C\C(C)=O)CC`, which growth is on record?
Answer: Its growth is 97.8%.

Question: Which growth does the source give for `CCOC(=O)C(COS(C)(=O)=O)(COS(C)(=O)=O)C(=O)OCC` here?
Answer: The growth was 112%.

Question: With `CC(=O)NNC(=S)N/C=C/c1c(C)ccc([N+](=O)[O-])c1[N+](=O)[O-]` as the molecule, how does the growth read?
Answer: Its growth is 105%.

Question: `CC(=O)N(CCCCCCN(C(C)=O)C(C)=O)C(C)=O` was tested. Which growth did it give?
Answer: Its growth is 112% [100 µM].

Question: How did the growth turn out when `CC(=O)NCNC(C)=O` was run?
Answer: The growth was 108%.

Question: `NNc1ncccn1` was tested. Which growth did it give?
Answer: Its growth is 120%.

Question: How did the growth turn out when `CC12CCC3c4ccc(O)cc4CCC3C1CCC2=O` (stereo not given) was run?
Answer: The growth was 103%.

Question: How did the growth turn out when `Nc1cc2ccccc2c(O)c1O` was run?
Answer: The growth was -52.5% (active).

Question: For `S=c1nc(-c2ccccn2)c(-c2ccccn2)n[nH]1`, which growth is on record?
Answer: The growth was 118%.

Question: For `CC(C)Sc1ncnc2nc[nH]c12`, which growth is on record?
Answer: Its growth is 93%.

Each molecule was assayed on SF-268 CNS in the same assay as above. Conditions: 10 µM unless noted.

Question: `S=C(Sc1ccc(Cl)cc1)Sc1ccc(Cl)cc1` was tested. Which growth did it give?
Answer: Its growth is -1.56% (active).

Question: With `O=C(O)c1ccc([N+](=O)[O-])cc1S(=O)(=O)O` as the molecule, how does the growth read?
Answer: Its growth is 98%.

Question: Which growth does the source give for `O=C(O)CC1=CCCCC1` here?
Answer: Its growth is 93.4%.

Question: `O=C1C=C[C@H](O)[C@@]2(CO)O[C@@H]12` was tested. Which growth did it give?
Answer: Its growth is 100%.

Question: For `NC(=O)NCCO`, which growth is on record?
Answer: Its growth is 101%.

Question: For `O=C(O)C1CCCN1C(=O)OCc1ccccc1` (stereo not given), which growth is on record?
Answer: Its growth is 107%.

Question: Which growth does the source give for `C=CC(C)(C)n1cc(C2=C(O)C(=O)C(c3cn(C(C)(C)C=C)c4ccccc34)=C(O)C2=O)c2ccccc21` here?
Answer: Its growth is 74.7%.

Question: For `COC(=O)c1cccc([N+](=O)[O-])c1`, which growth is on record?
Answer: Its growth is 102%.

Question: Which growth does the source give for `CCOC(=O)C(=O)CC(=O)c1ccccc1` here?
Answer: The growth was 96.7%.

Question: Which growth does the source give for `O=Cc1ccc(F)cc1` here?
Answer: Its growth is 109%.

Question: Which growth does the source give for `CC1CC2C3CCC4=CC(=O)CCC4(C)C3CCC2(C)C1(O)C(=O)CO` (stereo not given) here?
Answer: The growth was 121%.

Question: Which growth does the source give for `CC(CC(CCC(=O)O)(c1ccccc1)c1ccccc1)N(C)C` (stereo not given) here?
Answer: The growth was 102%.

Question: For `Cc1ccc(S(=O)(=O)Oc2ccc3sc4c(CO)ccc(NCCN(C)C)c4c(=O)c3c2)cc1`, which growth is on record?
Answer: The growth was -61.3% [100 µM] (active).

Question: Which growth does the source give for `O=C(OCC1CCCO1)c1ccc([N+](=O)[O-])cc1` (stereo not given) here?
Answer: Its growth is 106%.

Question: For `Nc1c(Br)cc(O)c2c1C(=O)c1ccccc1C2=O`, which growth is on record?
Answer: The growth was 60.3%.

Question: How did the growth turn out when `COc1ccc(Br)c2c1C(=O)CC2` was run?
Answer: Its growth is 91.3%.

Question: With `CC(=O)N(C(C)=O)c1ccc(C)cc1` as the molecule, how does the growth read?
Answer: Its growth is 96.9%.

Question: `CC1(C)C2CCC1(C)C1(C2)OCCS1` (stereo not given) was tested. Which growth did it give?
Answer: The growth was 93.8%.

Question: With `O=c1n(CC2CO2)c(=O)n(CC2CO2)n1CC1CO1` (stereo not given) as the molecule, how does the growth read?
Answer: Its growth is 53.5%.

Question: Which growth does the source give for `S=C=Nc1ccc2ccccc2c1` here?
Answer: Its growth is 108%.

Question: Which growth does the source give for `O=C(O)c1c[nH]c2ccccc2c1=O` here?
Answer: Its growth is 102%.

Question: How did the growth turn out when `Cc1[nH]n(-c2ccccc2)c(=O)c1C=NC(=S)C(N)=S` was run?
Answer: The growth was 100%.

Question: `CC(=O)N(C)N=Nc1ccc(C)cc1` was tested. Which growth did it give?
Answer: The growth was 91.3%.

Question: With `COc1ccc2c(Cl)cc(NC(=O)Nc3c(C)cccc3C)nc2c1` as the molecule, how does the growth read?
Answer: The growth was 81.1%.

Question: For `O=C(c1ccc(Cl)cc1)N1CCCCC1`, which growth is on record?
Answer: The growth was 104%.

Question: How did the growth turn out when `CC(=O)NC(O)C(Cl)Cl` (stereo not given) was run?
Answer: The growth was 95%.

Question: For `CCC(/C=C\C(C)=O)CC`, which growth is on record?
Answer: The growth was 106%.

Question: For `CCOC(=O)C(COS(C)(=O)=O)(COS(C)(=O)=O)C(=O)OCC`, which growth is on record?
Answer: The growth was 99%.

Question: Which growth does the source give for `CC(=O)NNC(=S)N/C=C/c1c(C)ccc([N+](=O)[O-])c1[N+](=O)[O-]` here?
Answer: Its growth is 96.7%.

Question: For `CC(=O)N(CCCCCCN(C(C)=O)C(C)=O)C(C)=O`, which growth is on record?
Answer: Its growth is 104% [100 µM].

Question: For `CC(=O)NCNC(C)=O`, which growth is on record?
Answer: The growth was 110%.

Question: `NNc1ncccn1` was tested. Which growth did it give?
Answer: Its growth is 103%.

Question: Which growth does the source give for `CC12CCC3c4ccc(O)cc4CCC3C1CCC2=O` (stereo not given) here?
Answer: Its growth is 99%.

Question: For `Nc1cc2ccccc2c(O)c1O`, which growth is on record?
Answer: Its growth is 53.6%.

Question: How did the growth turn out when `S=c1nc(-c2ccccn2)c(-c2ccccn2)n[nH]1` was run?
Answer: The growth was 102%.

Question: How did the growth turn out when `CC(C)Sc1ncnc2nc[nH]c12` was run?
Answer: Its growth is 121%.

Question: How did the growth turn out when `Clc1cccc(Cl)c1C1CSc2ccccc2N=C1c1ccccc1` (stereo not given) was run?
Answer: The growth was 73.4%.
